Over roughly 18,000 sequences, “TetR repression strength (sort-seq, GFP reporter)” has its median near 0.23; the highest 2% begin near 0.68. For the sample, the highest values were picked, then their nearest neighbours and some sequences at random.

Chain of TetR (class B, Tn10) (P04483 whole entry): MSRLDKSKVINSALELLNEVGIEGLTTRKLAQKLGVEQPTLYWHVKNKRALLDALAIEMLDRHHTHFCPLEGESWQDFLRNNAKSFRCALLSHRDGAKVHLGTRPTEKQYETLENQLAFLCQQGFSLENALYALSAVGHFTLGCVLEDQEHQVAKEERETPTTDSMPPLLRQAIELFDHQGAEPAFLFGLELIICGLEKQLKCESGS

This test concerns the target TetR (class B, Tn10) (UniProt P04483). In words: TetR repression strength (sort-seq, GFP reporter) (relative to tetO2 = 1); higher = stronger repression. The note with it: E. coli. The gist of the method:
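Repression strength is the top bin index plus one minus the read-weighted mean bin, relative to the unaltered operator's value. A low-copy library in E. coli SIG10-MAX randomized eight operator positions between a constitutive promoter and sfGFP, with TetR expressed constitutively; cells grew 5 h at 37 °C in LB with 50 µg/mL chloramphenicol and 10^6 were FACS-sorted into 13 bins that were each Illumina-sequenced. Three independent transformations were averaged, keeping only members with ≥30 reads in all replicates and CV ≤0.5.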
Turning to TCCCTGGGAGTGACAGAGA, the TetR repression strength came out at 0.299.
On to TCCCTTTTAGTGCATGAGA, for which the TetR repression strength stood at 0.711.
TCCCTATGAGTGCTTGAGA displayed a TetR repression strength of 0.335.
In the case of TCCCTAAGAGTACTGGAGA, the TetR repression strength was determined as 0.401.
Sequence TCCCTTGAAGTATCGGAGA gave a TetR repression strength of 0.146.
In the case of TCCCCTATAGTACAGGAGA it was 0.792.
With TCCCAATCAGTGTGTGAGA the figure was 0.101; with TCCCGGGTAGTTAGTGAGA, 0.166; with TCCCGTCAAGTGGTTGAGA, 0.152.
TCCCGGCGAGTAGACGAGA showed a TetR repression strength of 1.03.
In the case of TCCCAACAAGTGAATGAGA it was 0.336; in that of TCCCGGGCAGTCTGGGAGA, 1.2.
In the case of TCCCTCTCAGTACTAGAGA, the TetR repression strength is 0.283.
On to TCCCCTCAAGTTAGCGAGA, for which the TetR repression strength was 0.742.
As for TCCCGAGGAGTTATAGAGA, the TetR repression strength amounted to 0.326.
In the case of TCCCCACGAGTAGTCGAGA it was 0; in that of TCCCGCAGAGTGTCTGAGA, 0.216.
In the case of TCCCAATCAGTGAAGGAGA it was 0.671; in that of TCCCTTAAAGTGCGCGAGA, 0.292.
The sequence TCCCCATAAGTGATAGAGA yielded a TetR repression strength of 0.522.
With TCCCGCTGAGTCGGCGAGA the figure was 0.15.
With TCCCGGAGAGTATGCGAGA, the TetR repression strength turned out to be 0.159.
In the case of TCCCCGCGAGTAGGGGAGA it was 0.245; in that of TCCCGATCAGTGTTAGAGA, 0.556.
For the sequence TCCCAGGGAGTGGGCGAGA, the TetR repression strength was 0.312.
In turn, TCCCGTTAAGTTCCTGAGA had a TetR repression strength of 0.721.
Take TCCCTGTGAGTCGTTGAGA: the TetR repression strength worked out at 0.443.
Sequence TCCCCTCAAGTTAGGGAGA registered a TetR repression strength of 0.304.
In the case of TCCCTAACAGTGATGGAGA it was 0.278; in that of TCCCAAGCAGTGATAGAGA, 0.505.
For TCCCAAAGAGTGGTAGAGA, the TetR repression strength was determined as 0.164.
In the case of TCCCTTAAAGTATTAGAGA it was 0.252.
With TCCCTTCTAGTATCGGAGA the figure was 0.317; with TCCCTATGAGTGGGCGAGA, 0.164; with TCCCTTGTAGTATGTGAGA, 0.133.
In the case of TCCCGCCGAGTCCCGGAGA it was 0.317; in that of TCCCTACAAGTGGAAGAGA, 1.21; in that of TCCCGGTAAGTAGCTGAGA, 0.208.
As to TCCCAGAGAGTACTAGAGA, the TetR repression strength amounted to 0.336.
In the case of TCCCCCTCAGTTTGCGAGA it was 0.518; in that of TCCCCTGTAGTGTGCGAGA, 0.297; in that of TCCCCAAGAGTCGACGAGA, 0.264.
TCCCTATCAGTCGCGGAGA: the TetR repression strength is 0.456.
TCCCACTAAGTGATAGAGA yielded a TetR repression strength of 0.427.
On to TCCCGTTCAGTAGGCGAGA, for which the TetR repression strength was 0.261.
In the case of TCCCAATCAGTGGTAGAGA it was 0.521.
TCCCTGTCAGTGATCGAGA: the TetR repression strength was 0.734.
For the sequence TCCCCCATAGTGCCAGAGA, the TetR repression strength amounted to 0.453.
In the case of TCCCGGTGAGTCAAAGAGA it was 0.338; in that of TCCCTCACAGTGTGGGAGA, 1.22; in that of TCCCGGACAGTCCGTGAGA, 0.196.
In the case of TCCCCTGGAGTCGGGGAGA it was 0.222; in that of TCCCCGCAAGTCTAGGAGA, 0.739.
Consider TCCCGTTCAGTCTCAGAGA, for which the TetR repression strength is 0.307.
With TCCCTATCAGTTATCGAGA the figure was 0.859; with TCCCCTTAAGTCGAGGAGA, 0.157; with TCCCGTACAGTGTTAGAGA, 0.284.
For TCCCATAAAGTGCTCGAGA, the TetR repression strength is 0.225.
For the sequence TCCCTATAAGTTATAGAGA, the TetR repression strength amounted to 0.651.
Sequence TCCCACCAAGTGTTCGAGA had a TetR repression strength of 0.311.
In the case of TCCCTTGTAGTCTTGGAGA it was 0.287; in that of TCCCGCTCAGTGATAGAGA, 0.742.
In the case of TCCCCGCCAGTCTAGGAGA it was 0.681; in that of TCCCGATCAGTGACCGAGA, 0.715; in that of TCCCTGCGAGTGGGGGAGA, 0.264.
With TCCCTTTAAGTTCACGAGA the figure was 0.199.
With TCCCACCGAGTTTTTGAGA, the TetR repression strength amounted to 0.46.
With TCCCATAGAGTACTGGAGA the figure was 0.169; with TCCCGCATAGTTATTGAGA, 0.197.
In the case of TCCCGATAAGTAGAAGAGA, the TetR repression strength worked out at 0.585.
With TCCCGACGAGTACATGAGA the figure was 0.629; with TCCCTGTGAGTTCGAGAGA, 0.719; with TCCCTTTCAGTATGGGAGA, 0.422.
In the case of TCCCCATGAGTTAGCGAGA it was 0.188; in that of TCCCTATCAGTGTTCGAGA, 0.777; in that of TCCCTGTTAGTGGTCGAGA, 0.187.
For the sequence TCCCAGTCAGTAGGCGAGA, the TetR repression strength came out at 0.16.
In the case of TCCCTGCTAGTGGAGGAGA it was 1.14; in that of TCCCTGATAGTTTTCGAGA, 0.301.
With TCCCAAATAGTGTGGGAGA the figure was 0.459; with TCCCCATTAGTAGTCGAGA, 1.01; with TCCCTATCAGTGGTGGAGA, 0.402.
For the sequence TCCCCAGTAGTGGGGGAGA, the TetR repression strength came out at 0.14.
In turn, TCCCCCGCAGTGCATGAGA had a TetR repression strength of 0.385.
With TCCCCCACAGTGAGGGAGA the figure was 0.311; with TCCCCTCCAGTGAAGGAGA, 0.572; with TCCCTAGTAGTAGTGGAGA, 0.159.
With TCCCGTTCAGTTTGTGAGA the figure was 0.145.
In the case of TCCCACATAGTTTAAGAGA it was 0.187; in that of TCCCTAGTAGTGATAGAGA, 0.533.
On to TCCCTTCTAGTTAAGGAGA, for which the TetR repression strength worked out at 0.283.
As for TCCCTATCAGTTCCTGAGA, the TetR repression strength was 0.76.
With TCCCTCCCAGTCGCGGAGA, the TetR repression strength stood at 0.291.
In the case of TCCCGTCTAGTGTTAGAGA it was 0.851.
As for TCCCGATGAGTTAATGAGA, the TetR repression strength stood at 0.196.
Take TCCCGCGAAGTTGGTGAGA: the TetR repression strength came to 0.202.
In the case of TCCCACCCAGTATCAGAGA, the TetR repression strength worked out at 0.2.
In the case of TCCCGCATAGTAGGTGAGA it was 0.317; in that of TCCCCTGTAGTTGTCGAGA, 0.123.
The sequence TCCCTTGGAGTCGGCGAGA had a TetR repression strength of 0.0727.
TCCCACTAAGTTATAGAGA yielded a TetR repression strength of 0.672.
As to TCCCAGTGAGTGATAGAGA, the TetR repression strength is 0.528.
As to TCCCAGTCAGTTGAAGAGA, the TetR repression strength was determined as 0.858.
With TCCCTGCCAGTATAGGAGA the figure was 0.308; with TCCCAATCAGTTGAAGAGA, 0.279.
For the sequence TCCCTGTCAGTGAGAGAGA, the TetR repression strength was 0.444.
For TCCCCTCGAGTGCCGGAGA, the TetR repression strength was 0.442.
TCCCAACTAGTCGACGAGA gave a TetR repression strength of 0.701.

The values above are taken from a collection of fitness landscapes (doi:10.1038/s41467-024-54723-y).
